# Laboratory results as given in PubChem BioAssay.
# Unmarked numbers belong to inactive results. Active and inactive are the calls of the source.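 How the source made its calls, unless noted: active means mean inhibition above 46.5%, the solvent-only control mean plus 3 SD; inactive means the rest.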
# How the values were obtained:
# [1] = tested on: transactivating tegument protein VP16 (Human herpesvirus 1); assay: VP16 transactivation reporter inhibitors, counter-screen for SRC2 inhibitor project, cell-based, luminescence, single concentration (AID 652007; in the data active means inhibition above about 36%); details: cell-based VP16 transactivation luciferase reporter, at 8.9 µM, stronger effect = higher value
# [2] = molecular target: Nuclear receptor coactivator 2 (Homo sapiens) (UniProt Q15596); assay: SRC2 coactivator transcriptional activity inhibitors, confirmation, cell-based, luminescence, HEK293, triplicate (AID 652008); details: HEK293 GAL4-SRC2 luciferase reporter, at 8.9 µM, stronger effect = higher value;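 further: 0% = DMSO-treated cells and 100% = Gossypol at 36 µM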
# Chain of Nuclear receptor coactivator 2 (Homo sapiens) (Q15596 whole entry, looked up, the tested form may be a part): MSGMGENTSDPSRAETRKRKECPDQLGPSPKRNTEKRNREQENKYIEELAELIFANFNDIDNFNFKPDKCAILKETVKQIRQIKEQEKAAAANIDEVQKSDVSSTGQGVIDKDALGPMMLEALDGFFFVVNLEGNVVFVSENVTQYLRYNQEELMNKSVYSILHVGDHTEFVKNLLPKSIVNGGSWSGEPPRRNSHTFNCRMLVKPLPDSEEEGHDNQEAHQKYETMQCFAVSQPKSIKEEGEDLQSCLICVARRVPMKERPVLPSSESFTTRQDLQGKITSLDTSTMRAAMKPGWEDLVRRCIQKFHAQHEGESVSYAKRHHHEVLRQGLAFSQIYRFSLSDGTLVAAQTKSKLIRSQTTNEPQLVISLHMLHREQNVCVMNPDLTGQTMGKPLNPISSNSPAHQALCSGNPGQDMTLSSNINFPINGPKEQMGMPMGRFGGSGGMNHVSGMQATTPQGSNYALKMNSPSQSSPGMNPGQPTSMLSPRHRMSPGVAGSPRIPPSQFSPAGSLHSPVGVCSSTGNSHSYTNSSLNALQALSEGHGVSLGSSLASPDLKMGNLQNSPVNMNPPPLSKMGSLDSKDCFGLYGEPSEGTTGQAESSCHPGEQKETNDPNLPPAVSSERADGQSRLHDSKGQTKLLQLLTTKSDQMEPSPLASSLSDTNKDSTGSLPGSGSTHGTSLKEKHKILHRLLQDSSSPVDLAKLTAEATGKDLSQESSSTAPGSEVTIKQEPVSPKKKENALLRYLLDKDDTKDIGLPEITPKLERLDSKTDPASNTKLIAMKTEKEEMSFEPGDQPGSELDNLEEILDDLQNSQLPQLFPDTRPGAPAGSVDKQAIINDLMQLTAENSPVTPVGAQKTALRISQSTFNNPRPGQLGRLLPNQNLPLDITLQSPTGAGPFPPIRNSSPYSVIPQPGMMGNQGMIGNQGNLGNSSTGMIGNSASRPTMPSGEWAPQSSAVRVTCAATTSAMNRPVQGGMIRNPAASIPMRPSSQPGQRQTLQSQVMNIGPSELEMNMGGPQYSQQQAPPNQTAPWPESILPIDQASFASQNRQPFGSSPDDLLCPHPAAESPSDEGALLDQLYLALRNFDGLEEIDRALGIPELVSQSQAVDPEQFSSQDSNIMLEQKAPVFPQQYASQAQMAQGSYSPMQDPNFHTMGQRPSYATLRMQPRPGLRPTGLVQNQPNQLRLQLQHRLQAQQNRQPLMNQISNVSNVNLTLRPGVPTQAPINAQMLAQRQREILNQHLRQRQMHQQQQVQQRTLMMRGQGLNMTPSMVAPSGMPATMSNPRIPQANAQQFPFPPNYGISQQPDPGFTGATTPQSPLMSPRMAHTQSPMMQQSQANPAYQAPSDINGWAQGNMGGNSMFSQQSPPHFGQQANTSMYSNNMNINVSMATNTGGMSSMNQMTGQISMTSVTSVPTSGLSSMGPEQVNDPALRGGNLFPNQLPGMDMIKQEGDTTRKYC
SMILES,inhibition [1],inhibition [2]
Cc1c(CCC(=O)N[C@@H](CC(C)C)C(=O)O)c(=O)oc2cc3oc4c(c3cc12)CCCC4,37.5% (active),69.8% (active)
O=[N+]([O-])c1cccc(NC(=S)Nc2nc(-c3ccc(Cl)cc3Cl)cs2)c1,-15.8%,9.75%
CC(=O)OC1CCC2(C)C(CCC3C4CC=C(C(C)=O)C4(C)OC(=O)CC32)C1 (stereo not drawn),20.8%,16.1%
Cc1ccc(S(=O)(=O)/N=C(\N)c2ccc(F)cc2)cc1,5.17%,-14.9%
COc1ccccc1C(C)NC(=O)C1CCN(S(=O)(=O)c2cccs2)CC1 (stereo not drawn),-3.74%,6.18%
CCCCOc1ccc(C2(C)NC(=O)NC2=O)cc1 (stereo not drawn),-7.32%,-2.28%
CCCSc1ccc2nc(-c3ccccc3)cn2c1,-24.4%,58% (active)
Cc1ccc2nc(C)cc(Nc3ccc4c(c3)OCCO4)c2c1,-23.7%,0.71%
c1ccc(-n2cnc3ccccc32)cc1,-25.6%,5.17%
Cc1cc(C(=O)COC(=O)c2ccc(O)cc2O)c(C)n1-c1ccc(OC(F)F)cc1,12.6%,35.1%
O=C(NC1CC1)c1ccc2c(c1)N(Cc1ccc(Cl)cc1)CCS2,4.34%,18.6%
CN1CCC(=NNc2ncnc3sc4c(c23)CCCC4)CC1,-9.72%,-19.6%
O=C(CN1CCN(S(=O)(=O)c2ccc(F)c(F)c2)CC1)Nc1ccccc1C(=O)NC1CC1,-15.4%,-35.8%
COc1ccc(-c2cn3cccnc3n2)cc1NC(=O)C(C)Oc1ccccc1 (stereo not drawn),-18.1%,-20.2%
O=S(=O)(c1ccccc1)N1CCC(O)(CSc2ccc(F)cc2)CC1,-1.83%,13.4%
COc1ccc(OCC(=O)Nc2ccc3c(c2)C(=O)NC3=O)cc1,-1.89%,-9.88%
CC1CCc2nc(N)c(C#N)c(-c3cccn3C)c2C1 (stereo not drawn),15.5%,15.7%

SMILES,inhibition [1],inhibition [2]
CCN(C(=O)C1CCCN(c2nnc(-n3cccc3)s2)C1)c1ccccc1C (stereo not drawn),11.5%,16.4%
COc1ccc(-n2c(SCC(=O)NN=Cc3c(O)ccc4ccccc34)nnc2-c2ccc(C(C)(C)C)cc2)cc1,-13%,30.7%
CC(C)OC(=O)c1ccc(NCc2cc(O)ccc2O)cc1,51.7% (active),54.8% (active)
Cc1ccc(S(=O)(=O)CC(=O)N(CCCN(C)C)c2nc3ccc(C)cc3s2)cc1,-1.57%,15.1%
Cc1ccc(-c2nc(-c3ccccn3)no2)cc1Cl,11.8%,34%
CCN(CC)S(=O)(=O)c1ccc(C)c(NC(=S)NC2CCCCC2)c1,8.38%,-9.1%
Nc1n[nH]c2c1C1(CCCC1)Cc1ccccc1-2,1.41%,10%
Cc1cc(N)ccc1-n1nc2ccccc2n1,-7.48%,3.06%
O=C(c1ccccc1)C(CN1CCCCC1)c1ccccc1 (stereo not drawn),29.1%,63.6% (active)
Cc1c(NC(=O)COC(=O)C23CC4CC(CC(O)(C4)C2)C3)c(=O)n(-c2ccccc2)n1C,2.86%,3.79%
CN(Cc1cc(Cl)cc(Cl)c1)CC(C(=O)c1ccccc1)c1ccccc1 (stereo not drawn),25%,47.9% (active)
Cc1nc(S(=O)(=O)N(C)c2ccccc2)c(C#N)c(C)c1Cl,3.59%,40.9%
O=C1CSC(c2ccc([N+](=O)[O-])cc2)N1c1ccc(O)cc1 (stereo not drawn),5.23%,-13.8%
NC(Cc1ccc(Cl)cc1)c1csc(NC(=O)NCC2CCCCC2)n1 (stereo not drawn),-2.01%,3.16%
COc1cc(Nc2nc(-c3ccccc3)c3cc(C)ccc3n2)cc(OC)c1OC,6.86%,10.7%
O=C(NCC1COc2ccccc2O1)c1cccc(S(=O)(=O)N2CCN(c3ccccc3)CC2)c1 (stereo not drawn),-4.6%,5.11%
CCOc1ccccc1N1CCN(C(=O)c2cc(-c3cc(OC)ccc3OC)nc3ccccc23)CC1,-6.34%,14.4%
